Source: PubChem BioAssay AID1159580 (chemical genetic matrix, 2015)
Where “and” joins values, the source holds several entries; their conditions need not be identical. Identical values can stand only once. Out of some 5,500 compounds screened, about 2,000 (36%) were called active. Inconclusive results (about 18%) are left out. Cut-off read from the data, not from the text of the source: active = normalized growth mostly below about 0.91 (no sharp cut-off); inconclusive = no clear call, values can overlap the other calls; inactive = mostly above about 0.92. Some of the results follow.

Experiment: chemical genetic growth profiling, strain panel (AID 1159580);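 note: tested at 20 µM; growth read once vehicle control cultures reached saturation at 30 °C; 1 = growth at the plate median or of vehicle wells; lower values mean less growth of the strain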
Settings: growth OD
[1] = S. cerevisiae deletion strains, locus YDL101C, strain DUN1, stronger effect = lower value
[2] = S. cerevisiae deletion strains, locus YHR030C, strain SLT2, stronger effect = lower value
[3] = S. cerevisiae deletion strains, locus YHR079C, strain IRE1, stronger effect = lower value
[4] = S. cerevisiae deletion strains, locus YJL095W, strain BCK1, stronger effect = lower value
[5] = S. cerevisiae deletion strains, locus YJR066W, strain TOR1, stronger effect = lower value
[6] = S. cerevisiae deletion strains, locus YLR113W, strain HOG1, stronger effect = lower value
[7] = S. cerevisiae deletion strains, locus YNL183C, strain NPR1, stronger effect = lower value
[8] = S. cerevisiae deletion strains, locus YOR061W, strain CKA2, stronger effect = lower value
[9] = S. cerevisiae deletion strains, locus YOR231W, strain MKK1, stronger effect = lower value
[10] = S. cerevisiae deletion strains, locus YPL256C, strain CLN2, stronger effect = lower value

Measured: normalized growth

CC[C@H]1CN2CCC1C[C@@H]2[C@@H](O)c1ccnc2ccc(OC)cc12 (stereo partly drawn)
inactive: S. cerevisiae deletion strains, locus YAL013W, strain DEP1, stronger effect = lower value 0.997 | S. cerevisiae deletion strains, locus YBR021W, strain FUR4, stronger effect = lower value 0.996 | S. cerevisiae deletion strains, locus YBR229C, strain ROT2, stronger effect = lower value 0.992 | S. cerevisiae deletion strains, locus YCL029C, strain bik1, stronger effect = lower value 1.01 | S. cerevisiae deletion strains, locus YDL035C, strain GPR1, stronger effect = lower value 0.995 | S. cerevisiae deletion strains, locus YDL074C, strain BRE1, stronger effect = lower value 1.01 | [1] 0.995 | S. cerevisiae deletion strains, locus YDL134C, strain PPH21, stronger effect = lower value 1.01 | S. cerevisiae deletion strains, locus YDL185W, strain tfp1, stronger effect = lower value 1.01 | S. cerevisiae deletion strains, locus YDL192W, strain arf1, stronger effect = lower value 1.01 | S. cerevisiae deletion strains, locus YDR101C, strain arx1, stronger effect = lower value 1 | S. cerevisiae deletion strains, locus YDR150W, strain NUM1, stronger effect = lower value 1.01 | S. cerevisiae deletion strains, locus YDR162C, strain NBP2, stronger effect = lower value 1 | S. cerevisiae deletion strains, locus YDR318W, strain mcm21, stronger effect = lower value 1.02 | S. cerevisiae deletion strains, locus YDR388W, stronger effect = lower value 1.01 | S. cerevisiae deletion strains, locus YDR502C, strain sam2, stronger effect = lower value 1.04 | S. cerevisiae deletion strains, locus YEL061C, strain CIN8, stronger effect = lower value 1.01 | S. cerevisiae deletion strains, locus YER110C, stronger effect = lower value 1.01 | S. cerevisiae deletion strains, locus YER155C, strain BEM2, stronger effect = lower value 1.01 | S. cerevisiae deletion strains, locus YER167W, strain BCK2, stronger effect = lower value 1 | S. cerevisiae deletion strains, locus YGL078C, strain dbp3, stronger effect = lower value 1.01 | S. cerevisiae deletion strains, locus YGL086W, strain mad1, stronger effect = lower value 1 | S. cerevisiae deletion strains, locus YGL248W, strain PDE1, stronger effect = lower value 0.997 | S. cerevisiae deletion strains, locus YGR078C, strain PAC10, stronger effect = lower value 1 | S. cerevisiae deletion strains, locus YGR135W, strain pre9, stronger effect = lower value 1.01 | S. cerevisiae deletion strains, locus YGR229C, strain SMI1, stronger effect = lower value 0.977 | S. cerevisiae deletion strains, locus YGR252W, strain gcn5, stronger effect = lower value 0.994 | [2] 1.01 and 1.04 | S. cerevisiae deletion strains, locus YHR079C, strain IRE1 (second series), stronger effect = lower value 1.01 | [3] 1.02 | S. cerevisiae deletion strains, locus YHR094C, strain hxt1, stronger effect = lower value 1.01 | S. cerevisiae deletion strains, locus YHR129C, strain ARP1, stronger effect = lower value 1.01 | S. cerevisiae deletion strains, locus YHR200W, strain rpn10, stronger effect = lower value 1.02 | S. cerevisiae deletion strains, locus YIL066C, strain RNR3, stronger effect = lower value 1 | S. cerevisiae deletion strains, locus YIL073C, strain SPO22, stronger effect = lower value 1.03 | S. cerevisiae deletion strains, locus YIL125W, strain kgd1, stronger effect = lower value 1 | S. cerevisiae deletion strains, locus YIR030C, strain dcg1, stronger effect = lower value 1.01 | [4] 1.01 and 1.02 | S. cerevisiae deletion strains, locus YJL134W, strain LCB3, stronger effect = lower value 0.997 | S. cerevisiae deletion strains, locus YJL168C, strain set2, stronger effect = lower value 1.01 | S. cerevisiae deletion strains, locus YJL187C, strain SWE1 (second series), stronger effect = lower value 0.999 | S. cerevisiae deletion strains, locus YJR043C, strain POL32, stronger effect = lower value 1.01 | [5] 0.956 | S. cerevisiae deletion strains, locus YJR075W, strain HOC1, stronger effect = lower value 1 | S. cerevisiae deletion strains, locus YKL009W, strain mrt4, stronger effect = lower value 1.08 | S. cerevisiae deletion strains, locus YKL068W, stronger effect = lower value 1.01 | S. cerevisiae deletion strains, locus YKL085W, strain MDH1 (second series), stronger effect = lower value 1.03 | S. cerevisiae deletion strains, locus YKL085W, strain MDH1, stronger effect = lower value 1.03 | S. cerevisiae deletion strains, locus YKL190W, strain CNB1, stronger effect = lower value 1.01 | S. cerevisiae deletion strains, locus YKR001C, strain vps1, stronger effect = lower value 1.02 | S. cerevisiae deletion strains, locus YLR039C, strain RIC1, stronger effect = lower value 1.01 | S. cerevisiae deletion strains, locus YLR058C, strain SHM2, stronger effect = lower value 1 | S. cerevisiae deletion strains, locus YLR102C, strain apc9, stronger effect = lower value 1.01 | [6] 1.02 | S. cerevisiae deletion strains, locus YLR262C, strain YPT6, stronger effect = lower value 0.988 | S. cerevisiae deletion strains, locus YLR268W, strain sec22, stronger effect = lower value 1.02 | S. cerevisiae deletion strains, locus YLR330W, strain CHS5, stronger effect = lower value 1 | S. cerevisiae deletion strains, locus YLR342W, strain FKS1 (second series), stronger effect = lower value 0.983 | S. cerevisiae deletion strains, locus YLR371W, strain rom2, stronger effect = lower value 1.01 | S. cerevisiae deletion strains, locus YLR418C, strain cdc73, stronger effect = lower value 1.01 | S. cerevisiae deletion strains, locus YML016C, strain PPZ1, stronger effect = lower value 1 | S. cerevisiae deletion strains, locus YML032C, strain rad52, stronger effect = lower value 1.01 | S. cerevisiae deletion strains, locus YML124C, strain tub3, stronger effect = lower value 1.01 | S. cerevisiae deletion strains, locus YMR078C, strain ctf18, stronger effect = lower value 1.03 | S. cerevisiae deletion strains, locus YMR223W, strain ubp8, stronger effect = lower value 0.996 | S. cerevisiae deletion strains, locus YMR263W, strain SAP30, stronger effect = lower value 1.02 | S. cerevisiae deletion strains, locus YMR307W, strain GAS1, stronger effect = lower value 0.95 | S. cerevisiae deletion strains, locus YNL067W, strain RPL9B, stronger effect = lower value 1.01 | S. cerevisiae deletion strains, locus YNL128W, strain TEP1, stronger effect = lower value 1.01 | S. cerevisiae deletion strains, locus YNL153C, strain GIM3, stronger effect = lower value 1 | [7] 0.942 | S. cerevisiae deletion strains, locus YNL233W, strain BNI4, stronger effect = lower value 1 | S. cerevisiae deletion strains, locus YNL250W, strain rad50, stronger effect = lower value 1.01 | S. cerevisiae deletion strains, locus YNL271C, strain bni1, stronger effect = lower value 1.01 | S. cerevisiae deletion strains, locus YNL298W, strain CLA4, stronger effect = lower value 1.01 | S. cerevisiae deletion strains, locus YNL307C, strain MCK1, stronger effect = lower value 1.01 | S. cerevisiae deletion strains, locus YNL322C, strain KRE1, stronger effect = lower value 1 | S. cerevisiae deletion strains, locus YNR052C, strain pop2, stronger effect = lower value 1.02 | S. cerevisiae deletion strains, locus YOL006C, strain TOP1, stronger effect = lower value 1.02 | S. cerevisiae deletion strains, locus YOL012C, strain htz1 0.815 | S. cerevisiae deletion strains, locus YOL147C, strain pex11, stronger effect = lower value 1.01 | [8] 1.01 | S. cerevisiae deletion strains, locus YOR069W, strain VPS5, stronger effect = lower value 0.998 | S. cerevisiae deletion strains, locus YOR136W, strain idh2, stronger effect = lower value 1.02 | S. cerevisiae deletion strains, locus YOR144C, strain elg1, stronger effect = lower value 1.01 | S. cerevisiae deletion strains, locus YOR184W, strain ser1, stronger effect = lower value 1.01 | [9] 1.03 | S. cerevisiae deletion strains, locus YOR316C, strain cot1, stronger effect = lower value 1.01 | S. cerevisiae deletion strains, locus YPL055C, strain LGE1, stronger effect = lower value 0.993 | S. cerevisiae deletion strains, locus YPL241C, strain CIN2, stronger effect = lower value 0.997 | [10] 1.02 | S. cerevisiae deletion strains, locus YPR119W, strain clb2, stronger effect = lower value 1.01 | S. cerevisiae deletion strains, locus YPR141C, strain kar3, stronger effect = lower value 1.01 | S. cerevisiae deletion strains, locus YPR163C, strain tif3, stronger effect = lower value 1.02 | S. cerevisiae deletion strains, locus YPR167C, strain met16, stronger effect = lower value 1.01 | S. cerevisiae deletion strains, strain wtn01, stronger effect = lower value 1.03 | S. cerevisiae strains, strain wild type, stronger effect = lower value 0.999

O=c1cc(CSc2ccc(Cl)cc2)c2ccc(O)cc2o1
active: S. cerevisiae deletion strains, locus YDR477W, strain SNF1, stronger effect = lower value 0.674 | S. cerevisiae deletion strains, locus YER123W, strain YCK3, stronger effect = lower value 0.565 | S. cerevisiae deletion strains, locus YER133W, strain GLC7, stronger effect = lower value 0.572 | S. cerevisiae deletion strains, locus YGR040W, strain KSS1, stronger effect = lower value 0.631 | S. cerevisiae deletion strains, locus YGR052W, strain FMP48, stronger effect = lower value 0.436 | [2] 0.452 | [3] 0.405 | S. cerevisiae deletion strains, locus YHR082C, strain KSP1, stronger effect = lower value 0.472 | [4] 0.432 | S. cerevisiae deletion strains, locus YKL048C, strain ELM1, stronger effect = lower value 0.656 | S. cerevisiae deletion strains, locus YKL067W, strain YNK1, stronger effect = lower value 0.732 | S. cerevisiae deletion strains, locus YKL101W, strain HSL1, stronger effect = lower value 0.682 | S. cerevisiae deletion strains, locus YKL203C, strain TOR2, stronger effect = lower value 0.66 | [6] 0.265 | S. cerevisiae deletion strains, locus YLR403W, strain SFP1, stronger effect = lower value 0.639 | S. cerevisiae deletion strains, locus YML070W, strain DAK1, stronger effect = lower value 0.666 | [7] 0.434 | S. cerevisiae deletion strains, locus YOR119C, strain RIO1, stronger effect = lower value 0.654 | [9] 0.444 | S. cerevisiae deletion strains, locus YPL031C, strain PHO85, stronger effect = lower value 0.497 | S. cerevisiae deletion strains, locus YPL153C, strain RAD53, stronger effect = lower value 0.442 | S. cerevisiae deletion strains, locus YPL204W, strain HRR25, stronger effect = lower value 0.574 | [10] 0.41
inactive: S. cerevisiae deletion strains, locus YAR019C, strain CDC15, stronger effect = lower value 0.937 | S. cerevisiae deletion strains, locus YBL105C, strain PKC1, stronger effect = lower value 0.963 | S. cerevisiae deletion strains, locus YBR135W, strain CKS1, stronger effect = lower value 0.944 | S. cerevisiae deletion strains, locus YBR136W, strain MEC1, stronger effect = lower value 0.949 | S. cerevisiae deletion strains, locus YBR160W, strain CDC28, stronger effect = lower value 0.96 | S. cerevisiae deletion strains, locus YDL017W, strain CDC7, stronger effect = lower value 0.964 | S. cerevisiae deletion strains, locus YDL028C, strain MPS1, stronger effect = lower value 0.956 | [1] 0.974 | S. cerevisiae deletion strains, locus YDL108W, strain KIN28, stronger effect = lower value 0.955 | S. cerevisiae deletion strains, locus YDL132W, strain cdc53, stronger effect = lower value 0.944 | S. cerevisiae deletion strains, locus YDL214C, strain PRR2, stronger effect = lower value 0.738 | S. cerevisiae deletion strains, locus YDR052C, strain DBF4, stronger effect = lower value 0.962 | S. cerevisiae deletion strains, locus YDR054C, strain cdc34, stronger effect = lower value 0.937 | S. cerevisiae deletion strains, locus YDR226W, strain ADK1, stronger effect = lower value 0.959 | S. cerevisiae deletion strains, locus YFL009W, strain cdc4, stronger effect = lower value 0.935 | S. cerevisiae deletion strains, locus YFL029C, strain CAK1, stronger effect = lower value 0.943 | S. cerevisiae deletion strains, locus YFR003C, strain YPI1, stronger effect = lower value 0.959 | S. cerevisiae deletion strains, locus YFR019W, strain FAB1, stronger effect = lower value 0.826 | S. cerevisiae deletion strains, locus YFR028C, strain CDC14, stronger effect = lower value 0.954 | S. cerevisiae deletion strains, locus YGR092W, strain DBF2, stronger effect = lower value 0.63 | S. cerevisiae deletion strains, locus YHR205W, strain SCH9, stronger effect = lower value 0.759 | S. cerevisiae deletion strains, locus YIL147C, strain SLN1, stronger effect = lower value 0.95 | S. cerevisiae deletion strains, locus YJL128C, strain PBS2, stronger effect = lower value 0.92 | S. cerevisiae deletion strains, locus YJL157C, strain FAR1, stronger effect = lower value 0.737 | S. cerevisiae deletion strains, locus YJR016C, strain ILV3, stronger effect = lower value 0.945 | S. cerevisiae deletion strains, locus YJR066W, strain TOR1 (second series), stronger effect = lower value 0.738 | [5] 0.534 | S. cerevisiae deletion strains, locus YKL193C, strain SDS22, stronger effect = lower value 0.947 | S. cerevisiae deletion strains, locus YLR133W, strain CKI1, stronger effect = lower value 0.747 | S. cerevisiae deletion strains, locus YMR001C, strain CDC5, stronger effect = lower value 0.944 | S. cerevisiae deletion strains, locus YMR205C, strain PFK2 (second series), stronger effect = lower value 0.748 | S. cerevisiae deletion strains, locus YMR277W, strain FCP1, stronger effect = lower value 0.928 | S. cerevisiae deletion strains, locus YNL006W, strain LST8, stronger effect = lower value 0.958 | S. cerevisiae deletion strains, locus YNL020C, strain ARK1, stronger effect = lower value 0.719 | S. cerevisiae deletion strains, locus YNL161W, strain CBK1, stronger effect = lower value 0.947 | S. cerevisiae deletion strains, locus YNL207W, strain RIO2, stronger effect = lower value 0.946 | S. cerevisiae deletion strains, locus YNL222W, strain SSU72, stronger effect = lower value 0.944 | S. cerevisiae deletion strains, locus YNL307C, strain MCK1 (second series), stronger effect = lower value 0.686 | S. cerevisiae deletion strains, locus YOL078W, strain AVO1, stronger effect = lower value 0.939 | S. cerevisiae deletion strains, locus YOL136C, strain PFK27, stronger effect = lower value 0.748 | [8] 0.712 | S. cerevisiae deletion strains, locus YOR329C, strain SCD5, stronger effect = lower value 0.955 | S. cerevisiae deletion strains, locus YPL209C, strain IPL1, stronger effect = lower value 0.955 | S. cerevisiae deletion strains, locus YPR025C, strain CCL1, stronger effect = lower value 0.952 | S. cerevisiae deletion strains, locus YPR106W, strain ISR1, stronger effect = lower value 0.952 | S. cerevisiae deletion strains, locus YPR111W, strain DBF20, stronger effect = lower value 0.951 | S. cerevisiae deletion strains, strain NNK1, stronger effect = lower value 0.948 | S. cerevisiae deletion strains, strain TSCII, stronger effect = lower value 0.934
